Calls of active or inactive are those of the source.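 How the source made its calls: active means compounds that raised 12-lipoxygenase product formation in the cuvette follow-up test, with a fitted potency; inactive means the rest, inconclusive results apart.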
target: Polyunsaturated fatty acid lipoxygenase ALOX12 (Homo sapiens) (UniProt P18054); test: Activators of 12-hLO (12-human lipoxygenase): 12hLO Cuvette-Based Hit Validation Assay of Followup Compounds; details: purified 12-hLO, cuvette UV 234 nm product formation
Sequence (P18054 whole entry, looked up): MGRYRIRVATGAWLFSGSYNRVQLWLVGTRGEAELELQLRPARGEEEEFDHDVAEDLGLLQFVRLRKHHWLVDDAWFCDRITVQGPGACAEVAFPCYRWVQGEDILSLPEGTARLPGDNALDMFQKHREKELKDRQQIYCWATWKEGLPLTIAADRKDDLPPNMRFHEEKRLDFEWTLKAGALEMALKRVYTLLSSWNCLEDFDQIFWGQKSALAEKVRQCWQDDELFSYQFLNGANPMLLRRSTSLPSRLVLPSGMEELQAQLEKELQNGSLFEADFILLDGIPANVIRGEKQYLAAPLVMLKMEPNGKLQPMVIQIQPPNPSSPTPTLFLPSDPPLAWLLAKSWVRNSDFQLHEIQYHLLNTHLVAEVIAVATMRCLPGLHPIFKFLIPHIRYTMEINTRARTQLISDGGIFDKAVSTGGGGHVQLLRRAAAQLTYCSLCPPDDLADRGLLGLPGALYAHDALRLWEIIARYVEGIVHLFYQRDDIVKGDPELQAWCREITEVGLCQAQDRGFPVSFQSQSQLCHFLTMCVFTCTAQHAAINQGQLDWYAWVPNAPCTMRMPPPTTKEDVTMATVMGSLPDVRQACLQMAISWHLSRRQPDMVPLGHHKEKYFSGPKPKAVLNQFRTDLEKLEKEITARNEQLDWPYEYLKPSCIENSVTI
Method: The enzyme activity of 12-hLO was determined by a direct measurement of product formation by monitoring the absorbance at 234 nm in a 2 mL cuvette. IC50 values of inhibitors were obtained by measuring the enzymatic rate at a variety of concentrations (Carroll et al, Segraves et al). This assay was used to validate active or inconclusive putative activators identified in the primary screen (see related BioAssay AIDs). Assay Provider: Holman, T.R., University of California, Santa Cruz Screening Center PI: Austin, Christopher P. Screening Center: NIH Chemical Genomics Center
For control experiments, 2 mL of substrate buffer (10 uM arachidonic acid / 25 mM HEPES / 0.01% (v/v) Triton X-100, pH 8.0) was aliquoted in a cuvette with a magnetic stir bar. After equilibrium was ensured, an aliquot of inhibitor solvent was added (DMSO), and equilibrium was once again assured. The reaction was started by adding enzyme to the cuvette and the reaction was followed until completed. The inhibition experiments were performed as above, except the actual inhibitory compound was added instead of vehicle. To achieve an IC50, typically 5 concentrations of the inhibitor were studied. If the inhibitor concentration was constant, then five different reaction volumes were used. Step \ Parameter \ Value \ Description 1; UV-Vis; 234 nm; Equilibration 2; Reagent; 2 mL; Substrate buffer 3; UV-Vis; 234 nm; Equilibration 4; Reagent; varies; Compound 5; UV-Vis; 234 nm; Equilibration 6; Reagent; 50-200 nM; Enzyme 12-hLO 7; UV-Vis; 234 nm; Enzymatic reaction Step \ Notes 1; Blank cuvette to air. 2; 10 uM AA, 25 mM HEPES, 0.01% Triton X-100, pH 8. 3; No change in absorbance ensured. 4; Compound vehicle or compound in various concentrations depending on potency. 5; No change in absorbance ensured. 6; Enzyme concentration to achieve reaction rate between 0.02 and 0.04 AU/s. 7; Enzymatic reaction visualized until completion.

Row | SMILES | Potency | outcome
1 | O=C(NC(=S)Nc1ccccc1N1CCCC1)c1ccc([N+](=O)[O-])cc1 | 66.7 µM (active) | 
2 | Cc1ccc(C(=O)Nc2nnc(-c3ccco3)o2)cc1C |  | inactive
3 | Cc1ccc(C(=O)/C=C/c2c[nH]c3ccccc23)cc1 |  | inactive
4 | O=C(CSc1n[nH]c(-c2ccccc2)n1)c1ccc(O)c(O)c1 |  | inactive
5 | COc1ccc(-c2[nH]ncc2-c2ccc(Cl)cc2)c(O)c1 |  | inactive
6 | CCCOC(=O)c1ccc(Oc2cn[nH]c2-c2ccc(OC)cc2O)cc1 |  | inactive
7 | Cc1cc(C)c2cc(CN(Cc3nnnn3C3CCCCC3)CC3CCCO3)c(=O)[nH]c2c1 (stereo not given) |  | inactive
8 | COc1ccc(-c2n[nH]c(C(F)(F)F)c2-c2cc3ccccc3o2)c(O)c1 |  | inactive
9 | COc1cc(CNc2ccc(N3CCCC3)cc2)ccc1OCc1ccccc1 |  | inactive
10 | COc1ccc(NC2=NCC(Cc3ccc(Br)cc3)S2)cc1 (stereo not given) |  | inactive
11 | Oc1ccc(-c2csc(-c3ccccc3)n2)cc1O |  | inactive
12 | O=C(Nc1nnc(-c2ccccn2)o1)c1ccc(Br)cc1 |  | inactive
13 | CCOc1ccc(-c2[nH]ncc2Oc2cccc(OC)c2)c(O)c1 |  | inactive
14 | Cc1cc(Cl)cc(Cl)c1OCC(=O)NCc1ccco1 |  | inactive
15 | Cc1ccc(C(=O)Nc2nnc(-c3ccco3)o2)cc1 |  | inactive
16 | Oc1ccc(Cl)cc1-c1cc(-c2ccco2)[nH]n1 |  | inactive
17 | CCc1cc(-c2n[nH]c(C)c2Oc2ccc(C(C)C)cc2)c(O)cc1O |  | inactive
18 | COc1ccc(C(Nc2ccccn2)c2c(NC(=O)c3ccco3)sc(C)c2C)cc1 (stereo not given) |  | inactive
19 | c1ccc(-c2nc(NCc3cccnc3)c3oc4ccccc4c3n2)cc1 |  | inactive
20 | N#CC1=C(N)Oc2n[nH]c(-c3cccs3)c2C1C1CCCCC1 (stereo not given) |  | inactive

Row | SMILES | Potency | outcome
21 | Oc1ccc(C2=Nn3c(nnc3-c3ccco3)SC2)cc1O |  | inactive
22 | Cc1ccc(NC(=O)Nc2cccs2)c(Cl)c1 |  | inactive
23 | CN(C)c1nccc(N(Cc2ccccc2)Cc2ccccc2)c1C#N |  | inactive
24 | Cc1cccnc1NCc1ccc(O)c2ncccc12 | 46.4 µM (active) | 
25 | CCc1cc(-c2[nH]ncc2-c2ccc3c(c2)OCO3)c(O)cc1O |  | inactive
26 | CC1=NN(c2ccc(Cl)cc2)C(=O)C1C(c1cccc(O)c1)c1c(C)[nH]n(-c2ccc(Cl)cc2)c1=O (stereo not given) |  | inactive
27 | CCOC(=O)CNC(c1ccccc1)c1cc(Br)ccc1NC(=O)CCN1CCOCC1 (stereo not given) | 70 µM (active) | 
28 | Oc1ccc(CN2CCCc3ccccc32)c2cccnc12 | 43.6 µM (active) | 
29 | Cc1oc2c(O)c(O)ccc2c(=O)c1-c1cnn(-c2ccccc2)c1 |  | inactive
30 | Oc1ccc(-c2nc(-c3ccc(O)c(O)c3)cs2)cc1 |  | inactive
31 | Cc1[nH]nc(-c2ccc(O)cc2O)c1-c1ccc(Cl)cc1 |  | inactive
32 | O=C(Nc1nnc(-c2ccc(Cl)cc2)o1)c1ccccc1Br |  | inactive
33 | CCc1ccc(S(=O)(=O)/N=C2/C=C(Sc3ncn[nH]3)C(=O)c3ccccc32)cc1 |  | inactive
34 | Cc1ccc(S(=O)(=O)Nc2ccc(NC(=O)Nc3cccc(C(F)(F)F)c3)cc2)cc1 |  | inactive
35 | CSc1ccc(S(=O)(=O)Nc2ccc(S(=O)(=O)Nc3ccc(C)cc3)cc2)cc1 |  | inactive
36 | CCOC(=O)Cc1cc(=O)n(-c2nc3ccccc3s2)[nH]1 |  | inactive
37 | CC1=NN(c2ccc(Cl)cc2)C(=O)C1C(c1ccccc1O)c1c(C)[nH]n(-c2ccc(Cl)cc2)c1=O (stereo not given) |  | inactive
38 | Oc1ccccc1-c1cc(-c2ccc3c(c2)OCCO3)n[nH]1 |  | inactive
39 | O=S(=O)(Nc1ccc(O)c(Sc2nc3ccccc3s2)c1)c1ccc(Cl)cc1 |  | inactive
40 | COc1cccc(CNc2ccc(S(=O)(=O)Nc3nccs3)cc2)c1O |  | inactive
